From PubChem
This excerpt belongs to a sample that is enriched for hits.
Shiga inhibitor – Shiga toxin inhibition; Vero cells, Shiga toxin protein synthesis inhibition reporter; inhibition, % at 38.7 µM; 290,000 tested, 9.2% active; AID 2315; in the data active = inhibition mostly above about 28%, no sharp cut-off; inactive = mostly below about 43%
NS1 inh – influenza NS1 inhibition; Potency, µM (top dose mostly 46.1 µM); 270,000 tested, 0.4% active; AID 2326; calls by dose curve; note: actives are rising curves; nearly all actives have a fitted effect of over 50% in size
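Recovery from NS1-induced slow growth read by OD600 in budding yeast switched to galactose assay medium (pH 6.0, -URA) at 1:100 dilution. Compound 23 nl per well; the matching strain lacking NS1 serves as control.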
AmpC inh no detg – blocks E. coli AmpC beta-lactamase in detergent-free assay. P00811. AmpC nitrocefin hydrolysis, absorbance 480 nm, 0.0001% Triton. Potency, µM (top dose mostly 57.1 µM), actives largely listed as inhibitors. 330,000 tested, 0.52% active; note: nearly all actives have a fitted effect of over 20% in size
Target sequence (P00811 whole entry, looked up): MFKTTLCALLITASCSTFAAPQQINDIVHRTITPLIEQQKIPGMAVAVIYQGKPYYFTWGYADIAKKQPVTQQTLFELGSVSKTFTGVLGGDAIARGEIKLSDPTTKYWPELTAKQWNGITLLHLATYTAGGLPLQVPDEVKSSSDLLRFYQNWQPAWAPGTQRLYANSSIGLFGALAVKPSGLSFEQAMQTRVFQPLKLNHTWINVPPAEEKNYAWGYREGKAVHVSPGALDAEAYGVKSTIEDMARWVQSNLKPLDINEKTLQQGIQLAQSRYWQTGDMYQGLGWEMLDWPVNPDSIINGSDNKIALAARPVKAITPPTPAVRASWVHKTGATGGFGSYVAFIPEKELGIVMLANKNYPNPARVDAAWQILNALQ
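AmpC (5.3 nM in the dispensed reagent) in 20 mM phosphate pH 7.0 with 0.01% (detergent screen) or 0.0001% Triton X-100 was preincubated with compounds for 15 min at room temperature. Nitrocefin was then added from an 800 uM solution, and hydrolysis was followed at 480 nm.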
AmpC detergent – blocks E. coli AmpC beta-lactamase in detergent assay. 370,000 tested, 0.041% active. Potency, µM (series often up to 114 µM), most hits filed as inhibitors. P00811. AmpC hydrolysis of nitrocefin, absorbance 480 nm, 0.01% Triton; note: nearly all actives have a fitted effect of over 25% in size
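AmpC (5.3 nM in the dispensed reagent) in 20 mM phosphate pH 7.0 with 0.01% (detergent screen) or 0.0001% Triton X-100 was preincubated with compounds for 15 min at room temperature. Nitrocefin was then added from an 800 uM solution, and hydrolysis was followed at 480 nm.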
Cycloheximide cs – affects cycloheximide protein synthesis inhibition readout, counter-screen; cell reporter, cycloheximide protein synthesis inhibition counterscreen; max response, %; 300,000 tested, 12% active; in the data active = max response mostly above about 13%, no sharp cut-off; inactive = mostly below about 14%; note: read at 38.3 µM for the half of the compounds with a filed dose
Hits are given with their value; - = inactive; ? = inconclusive; . = no result shown; + = active, no number; ! = a repeat was not active. Unless noted, calls come from the whole dose curve; as a rule, active = well fitted curve in the direction sought with a large enough effect; inconclusive = small, poorly fitted or top-dose-only effect, or another doubt; inactive = no such curve, though single readings can be large; an effect the other way counts as inactive or inconclusive.

SMILES | Shiga inhibitor | NS1 inh | AmpC inh no detg | AmpC detergent | Cycloheximide cs
N=C(N)SCc1ccc(Cl)cc1Cl (tested in a mixture with another compound) | . | - | . | . | .
CCOC(=O)c1[nH]c2ccccc2c1NC(=O)c1cc(OCC)c(OCC)c(OCC)c1 | . | . | . | - | .
CC(C)(C)C(=O)OCc1nc(-c2ccc3c(c2)OCCO3)cs1 | 113.8 | - | - | - | 54.2
CCC(NC(=O)CN1CCN(C(=O)c2cccs2)CC1)c1ccc(C)cc1 (stereo unspecified) | . | . | - | - | .
Cc1ccccc1-c1cc(C(=O)Nc2nc3c(s2)CCCC3)c2ccccc2n1 | - | - | - | ? | -
CCc1ccc(-n2c3nc(=O)[nH]c(=O)c-3cc3c(C)nn(-c4ccccc4)c32)cc1 | . | . | . | - | .
O=S(=O)(Cc1ccccc1)NCc1cccnc1 | - | - | - | ? | -
COc1cc(C(=O)N/N=C(\C)c2ccc3c(c2)OCO3)cc(OC)c1OC | - | - | - | - | -
CC(C)Cn1c(=O)c2ccccc2n2c(CCC(=O)NC(C)c3ccccc3)nnc12 (stereo unspecified) | . | . | . | - | .
N#C[C@@H](N=Nc1ccccc1C(=O)O)C(N)=O | . | - | . | . | .
CCOC(=O)CSc1nc2c(sc3ccc([N+](=O)[O-])cc32)c(=O)n1Cc1ccco1 | 42.6 | - | - | - | 31.6
O=C(O)c1cccc(NC(=O)c2cccc(NC(=O)C3CCCO3)c2)c1 (stereo unspecified) | - | - | - | ? | -
CC(=O)Nc1ccc(/C(C)=N/NC(=O)c2ccccc2Cl)cc1 | 50 | - | - | - | 29
CC/C(=C\C(=O)c1cccnc1)Nc1ccc(C)c(C)c1 | 52 | - | - | - | 17
Cc1ccc(NC(=O)COCC(=O)Nc2ccc(F)cc2)cc1 | - | - | - | - | -
O=C1CCCN1CC(=O)N1CCCC(N2CCN(c3cccc(Cl)c3)CC2)C1 (stereo unspecified) | 43.7 | - | - | - | 29.9
Nc1ccccc1N=Cc1c(O)n(CCC2=CCCCC2)c(=O)[nH]c1=O | 180 | - | - | - | 62
O=C(Nc1ccc(-c2cn3c(n2)SCC3)cc1)c1ccc2ccccc2n1 | 48 | . | - | - | 50
COc1ccc(CN(C)C(=O)c2cc(S(=O)(=O)Nc3ccccc3F)ccc2C)c(OC)c1 | - | - | - | ? | -
Nn1c(SCCOc2ccc(Cl)cc2)nnc1-c1cccnc1 | - | . | - | - | -
NS(=O)(=O)c1ccc(N/C=C\C(=O)c2cccc3ccccc23)cc1 | - | - | - | ? | 21.4
Oc1ccc(O)c(/C(=N/Nc2ccccc2)c2ccccc2)c1 | - | - | - | - | 27
C=CCNc1nc(N)c(C(=O)Nc2cc(C)on2)s1 | 38 | - | - | - | 19
Cc1ccc(NC(=O)/C(Cl)=C/c2ccccc2)cc1C | 95 | - | - | - | 45
COc1ccc(N)cc1-n1c(C)ccc1C | 37 | - | - | - | 25
SMILES | Shiga inhibitor | NS1 inh | AmpC inh no detg | AmpC detergent | Cycloheximide cs
O=C(Nc1ccccc1-c1ccccc1)C1CCC1 | - | - | - | - | 26
COc1ccc(-c2cc(C(=O)Nc3cc(Cl)ccc3OC)no2)cc1 | - | - | - | - | -
NS(=O)(=O)c1ccc(NC(=S)NNC(=O)c2ccc(Br)o2)cc1 | - | - | - | - | 15
O=C(NNc1nc2ccccc2s1)Nc1ccc(F)cc1 | 85 | ? | - | - | 62
O=C1CCC(c2ccc3c(c2)CCC3)=NN1 | - | - | - | - | -
O=C(c1ccccc1)c1cnc(-c2ccccc2)s1 | - | - | - | - | -
Fc1cccc(Cl)c1CSc1nnc(-c2ccncc2)o1 | 56.6 | - | - | - | 35.9
O=CN1CCN(C(C(=O)NC2CCCCC2)c2cc3c(cc2[N+](=O)[O-])OCO3)CC1 (stereo unspecified) | - | . | - | - | -
O=C(NC1CCCC1)c1cccc(Oc2ccccc2)c1 | 78 | . | - | ? | 23
COC(=O)C(C)Oc1ccc2c(c1)O/C(=C\c1ccco1)C2=O (stereo unspecified) | 71 | - | - | - | 37
Clc1ccc(/C=N/N2CCN(Cc3ccccc3)CC2)cc1 | - | - | - | ? | 17
CN(C)S(=O)(=O)c1ccc(C(=O)NCCOc2ccccc2)cc1 | 82.8 | - | - | - | 40.1
COc1ccc(C2Nc3ccccc3C(=O)N2c2ccc(C)cc2)cc1Cn1cc([N+](=O)[O-])cn1 (stereo unspecified) | 50.2 | ? | - | - | 38.3
O=C1CC(c2ccco2)CC(O)=C1C=NCCN1CCNCC1 (stereo unspecified) | - | - | - | - | -
Cc1cc(C)c(NC(=O)CNC(=O)[C@@H]2CCCN2C(=O)c2cccs2)c(C)c1 | . | . | - | ? | .
O=C(Nc1ccc(C(=O)NC2CCCCC2)cc1)c1cncc(Br)c1 | - | - | - | - | -
Cc1cnc(C(=O)Nc2ccc(F)c(F)c2)cn1 | 55 | - | - | - | 21
CCCOc1ccc(/C=C/c2c([N+](=O)[O-])c(=O)n(C)c(=O)n2C)cc1 | - | - | - | - | -
O=c1c(-c2ccc(Br)cc2)coc2c(CN3CCCCC3)c(O)ccc12 | - | - | - | - | -
COC(=O)[C@H](Cc1c[nH]c2ccccc12)NC(=O)NCc1ccc(OC)cc1 | - | - | - | - | -
Cn1cc([N+](=O)[O-])c(C(=O)Nc2ccc(-c3nc4ccccc4[nH]3)cc2)n1 | - | - | - | - | 32.2
Cc1ccc(CSc2nnc(-c3ccccn3)n2C)cc1 | 94 | - | - | - | 24
COC(=O)c1ccccc1NCC(=O)c1ccc(OC)cc1 | - | - | - | - | -
COc1cccc(NC(=O)CCc2c(C)nc3ncnn3c2C)c1 | . | . | . | - | .
O=C(Cn1ncc2ccsc2c1=O)N1CCN(c2ccc(Cl)cc2)CC1 | . | . | . | - | .
SMILES | Shiga inhibitor | NS1 inh | AmpC inh no detg | AmpC detergent | Cycloheximide cs
Cc1cccc(N2CCN(C(=O)CCCOc3ccccc3)CC2)c1C | 134 | - | - | - | 64
Cc1ccc(OC(=O)COc2ccccc2)c(-n2nc3ccccc3n2)c1 | 94.3 | - | - | - | 41.1
CCCCCn1c(CNC(=O)CCC)nc2ccccc21 | - | - | - | ? | -
COCCN(C(=O)Nc1ccc(F)cc1F)c1nc2ccccc2s1 | 48 | - | - | - | 34
S=C(Nc1ccccn1)c1ccccn1 | 71! | - | - | ? | 42
CCc1ccc(NC(=O)c2cc3c(COC(C)=O)cnc(C)c3oc2=O)cc1 | . | . | . | - | .
Cc1ccc(-c2cc(C(=O)N3CCN(S(=O)(=O)c4ccc(Br)s4)CC3)[nH]n2)cc1C | . | . | . | - | .
COc1ccc(NC(=O)CNc2ccc(C#N)cc2)cc1 | - | - | - | - | -
Cc1nc(NC(C)C)c2cnn(CCc3ccccc3)c2n1 | - | - | - | ? | 19
Cc1cccc(/C(N)=N/OC(=O)Cc2ccccc2)c1 | 81.2 | - | - | - | 41.4
CC(=O)N1C(=O)/C(=C2\SC(=S)N(NS(=O)(=O)c3ccc(C)cc3)C2=O)c2ccccc21 | - | - | - | - | -
O=c1c(S(=O)(=O)c2ccccc2)cn(Cc2ccc(F)cc2)c2cc(N3CCCCC3)c(F)cc12 | . | . | . | - | .
